Screening results as filed in PubChem BioAssay.
This is a sample that favours compounds with a hit; in the whole collection about 6.5% have one here.
HCMV inh: qHTS Assay for inhibitors of the human cytomegalovirus (HCMV) | HFF cells, HCMV-luciferase reporter, 72 h; active compounds read low | activity change, negative = inhibition, % at 57.5 µM | 410,000 compounds, 4.5% hits | AID 1259415, 2018; in the data active = activity change below about -60%; inconclusive = no clear call, values can overlap the other calls; inactive = above about -39%
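Inhibition of viral replication was scored as loss of reporter luminescence in HFFs infected with HCMV-luciferase (MOI 1 PFU/cell) for 72 h; compounds tested at 2 doses, normalized to buffer and Salinomycin controls.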
Lassa entry inh: qHTS for Inhibitors of binding or entry into cells for Lassa Virus. Lassa virus pseudotype entry inhibition, cell reporter. Potency, µM (highest dose often 37.9 µM), actives largely listed as inhibitors. 300,000 compounds, 1.2% hits; calls by dose curve; tested in HEK293 cells; also: nearly all actives have a fitted effect of over 50% in size
Vaccinia mCherry: qHTS for Stage-Specific Inhibitors of Vaccinia Orthopoxvirus: mCherry Reporter Primary qHTS; Potency, µM (doses to about 36.5 µM), usual class: inhibitors; Vaccinia virus mCherry reporter infection, fluorescence; AID 720579, 2013; 310,000 compounds, 0.63% hits; calls by dose curve; tested in A549 cells; also: nearly all actives have a fitted effect of over 35% in size
Vaccinia Venus: qHTS for Stage-Specific Inhibitors of Vaccinia Orthopoxvirus: Venus Reporter Primary qHTS; Vaccinia virus Venus reporter expression, fluorescence; Potency, µM (series often up to 36.5 µM), actives largely listed as inhibitors; 330,000 compounds, 0.46% hits; AID 720580, 2013; calls by dose curve; tested in A549 cells; also: nearly all actives have a fitted effect of over 30% in size
FMDV antiviral: High Throughput Screening for Foot and Mouth Disease Virus Antivirals | FMDV antiviral cell-based qHTS | Potency, µM (top dose mostly 57.9 µM), actives largely listed as inhibitors | 410,000 compounds, 1.2% hits | AID 1159524, 2015; calls by dose curve; tested in HEK293T cells; also: read-out not given here; nearly all actives have a fitted effect of over 45% in size
MARV entry inh: qHTS for inhibitors of binding or entry into cells for Marburg Virus. Marburg virus pseudotyped entry inhibition, cell reporter. Potency, µM (titrated, usually from 37.8 µM), hits mostly inhibitors. 300,000 compounds, 1.8% hits; calls by dose curve; tested in HEK293 cells
A number is an active result; 0 = inactive; ? = inconclusive; - = not tested or not shown; [ ] = dose if it differs, or a comment.

SMILES | HCMV inh | Lassa entry inh | Vaccinia mCherry | Vaccinia Venus | FMDV antiviral | MARV entry inh
Cc1ccc(NC(=O)c2c(C)oc3ccc(O)c(CN4CCCCC4)c23)cc1 | -65 | ? | 0 | 0 | 0 | ?
CCCCOc1ccc(C2c3c(-c4ccccc4O)n[nH]c3C(=O)N2Cc2ccncc2)cc1OC (centres undefined) | 0 | ? | 0 | 0 | 0 | ?
Cc1nc(C)c(C(=O)N2CCc3c(cnc(C)c3CNC(=O)c3cncs3)C2)s1 | - | - | 0 | 0 | 0 | -
Nc1ncnc2c1ncn2[C@@H]1O[C@H](CO)[C@@H](O)[C@@H]1O | 0 | - | ? | 0 | 0 | -
CC(=O)N1CCN(c2nnnn2-c2ccccc2)CC1 | 0 | 0 | 0 | 0 | 0 | 0
Nc1nonc1-n1nnc(C(=O)N/N=C/c2c(F)cccc2Cl)c1-c1ccc2c(c1)OCO2 | 0 | - | - | - | 0 | -
CC1=C2CCC[C@]3(C)CCOC23C=CC1=O (some centres undefined) | 0 | - | - | - | - | -
Cc1ccc(NC(=O)C2CCN(S(=O)(=O)c3ccc4c(c3)CC(C)N4C(=O)C3CCC3)CC2)nc1 (centres undefined) | -86 | ? | 0 | ? | ? | ?
COc1cccc(-c2nnc3n2N=C(c2cc(OC)ccc2OC)CS3)c1 | -62 | ? | - | - | 0 | ?
CN1C2CCC1CC(OC(=O)c1cc(Cl)cc(Cl)c1)C2 (centres undefined) | 0 | ? | - | 0 | ? | 7.1µM
CCCN1CCC(N2CCCC(C(=O)O)C2)CC1 (centres undefined) | -60.5 | 0 | 0 | 0 | 0 | 0
COc1ccc(CCNC(=O)CSc2ccccc2)cc1OC | 0 | 0 | 0 | 0 | 0 | 0
CCOC(=O)c1cccn1C1C(=O)N(Cc2ccc(C(F)(F)F)cc2)c2ccc(F)cc21 (centres undefined) | 0 | - | - | - | - | -
COc1cc(C2C3=C(COC3=O)Oc3cc4c(cc32)OCO4)cc(OC)c1O (centres undefined) | -79 | ? | 32µM | ? | 0 | ?
O=C(CNC(=O)c1ccccc1F)N/N=C/c1cc(Br)ccc1OC(=O)/C=C/c1ccco1 | -82.8 | ? | ? | 0 | 0 | ?
CCC(C)(C)n1nnnc1CN(Cc1ccco1)Cc1cc2cc3c(cc2[nH]c1=O)OCO3 | - | 0 | 0 | 0 | 0 | ?
Cc1cccc(OCC(=O)N2CCC(c3nc4ccccc4o3)CC2)c1C | 0 | 0 | 0 | 0 | 0 | 0
Cc1ncc2c(c1CNC(=O)c1cncs1)CCN(C(=O)c1ccc(-c3ccccc3)cc1)C2 | - | - | 0 | 0 | 0 | -
Cc1ccc(Cn2c(SCc3ccc(C(=O)N4CCCCC4)cc3)nc3ccncc32)cc1 | -60.2 | 0 | 0 | ? | 0 | ?
COCCn1c(C)cc(C(=O)COC(=O)c2n[nH]c3ccccc23)c1C | 0 | ? | - | - | 11.2µM | ?
CC(C)n1c(-c2ccco2)csc1=Nc1cccnc1 | -79 | 0 | ? | 0 | 25µM | 0
Cc1ccc(C(NC(=O)CN2C(=O)NC3(CCCC3)C2=O)c2ccccc2)cc1 (centres undefined) | 0 | - | - | - | 0 | -
Fc1ccc2[nH]c3c(N4CCc5ccccc5C4)ncnc3c2c1 | 0 | ? | 0[7.34 µM] | 0[7.34 µM] | ? | ?
CCCCCCCCCC[Si](C)(C)CCC(=O)N[C@@H](Cc1ccc(C)cc1)c1ccccc1 | - | - | 0 | 0 | - | 0
CS(=O)(=O)c1ccc2nc(NC(=O)c3cccs3)sc2c1 | 0 | ? | - | ? | 0 | 2.24µM
SMILES | HCMV inh | Lassa entry inh | Vaccinia mCherry | Vaccinia Venus | FMDV antiviral | MARV entry inh
O=C(CNC(=O)c1ccc2c(c1)OCO2)N/N=C/c1cc(Br)ccc1O | 0 | ? | 1.58µM | ? | 0 | 11.2µM
CCN1CCc2c(sc(NC(=S)NC(=O)c3cccc(F)c3)c2C(N)=O)C1 | - | - | 0 | 0 | - | -
CC(=O)Nc1ccc(Nc2nc(C(F)(F)F)nc3c2nnn3Cc2ccccc2Cl)cc1 | -72 | 0 | ? | 0 | ? | 0
Cc1ccc(C2c3c(-c4ccccc4O)n[nH]c3C(=O)N2Cc2ccncc2)cc1 (centres undefined) | 0 | 0 | - | - | 0 | ?
COc1ccc(N2CCN(CCCNC(=O)c3c(C)nn(-c4ccc(F)cc4)c3-n3cccc3)CC2)cc1 | 0 | 0 | 0 | 0 | ? | -
Cc1cccc2[nH]c3c(N4CCC5(CC4)OCCO5)ncnc3c12 | 0 | 0 | - | - | 40µM | ?
C#Cc1cccc(Nc2nc(NCc3ccccc3OC)nc3ccsc23)c1 | -79 | - | ? | ? | 32µM | -
COc1ccccc1OCC(=O)OC/C(O)=C(\C#N)c1nc2ccccc2[nH]1 | -99 | - | - | - | 0 | -
Cc1nn(Cc2c(F)c(F)c(F)c(F)c2F)c(C)c1NC(=O)c1ccc(COc2ccc(Cl)cc2Cl)o1 | -81 | ? | ? | ? | 0 | ?
Cc1ccc(C)c(NC(=O)c2cc(S(=O)(=O)N3CCCc4ccccc43)ccc2F)c1 | -62 | 0 | 0 | 0 | 0 | -
O=C1[C@H]2[C@H]3[C@H](O)[C@H](O)C/C(=N\OCc4ccccc4)[C@@H]3CC[C@H]2C(=O)N1Cc1ccc2c(c1)OCO2 | - | - | - | - | - | 0
Cc1noc2ncnc(Sc3ccc(Br)cc3)c12 | -106 | ? | 0 | 0 | ? | ?
O=[N+]([O-])c1cccc(CN2CCN(Cc3ccc(Br)cc3)CC2)c1 | -74 | - | - | - | ? | -
O=C(Cc1ccccc1)Nc1c(C(=O)N2CCN(c3ccc(F)cc3)CC2)oc2ccccc12 | 0 | 0 | 0 | 0 | 0 | -
O=C(COc1ccc(S(=O)(=O)NC2CCCC2)cc1)N1CCCCC1 | 0 | 0 | 0 | 0 | 0 | ?
CCC1CN(CCNC(=O)c2cc(C)nn2CC)Cc2cc(OC)ccc2O1 (centres undefined) | - | - | 0 | 0 | 0 | -
O=C(CCCN1CC=C(N2C(=O)N=C3C=CC=CC32)CC1)c1ccc(F)cc1 (centres undefined) | - | - | - | - | - | 0
O=C(OCC1OC(n2cnc3c(N(C(=O)c4ccccc4)C(=O)c4ccccc4)ncnc32)C(O)C1F)c1ccccc1 (centres undefined) | 0 | 13µM | ? | ? | 0 | 0
O=C(Nc1ccc(N2CCCCC2)c(S(=O)(=O)Nc2ccccc2Cl)c1)c1cccnc1 | 0 | 0 | 0 | 0 | 0 | ?
CCOc1ccc2oc(C(=O)NNC(=O)c3ccccc3O)c(C)c2c1 | -72 | 0 | ? | 0 | 0 | 0
CCC(C)NC(=O)c1c(N)n(/N=C/c2ccccn2)c2nc3ccccc3nc12 (centres undefined) | ? | 0 | - | - | 0 | ?
O=C(O)c1cc(N/N=C/c2ccc(N3CCOCC3)cc2)ccc1Cl | 0 | - | - | - | 14.1µM | -
O=C(NC1c2ccccc2-c2ccccc21)N1CCCCC1 | 0 | 0 | 7.1µM | ? | 0 | 0
COc1cc(CN2CCN(Cc3ccc(SC)cc3)CC2)cc(OC)c1O | 0 | 0 | 0 | 0 | ? | 0
N#C/C(=C\c1ccncc1)c1nc2ccccc2o1 | 0 | 0 | 0 | 0 | 0 | 0
Cc1ccccc1C(=O)Nc1ccc(C(=O)OCc2cc(=O)n3nc(C4CC4)sc3n2)cc1 | -81 | ? | ? | 0 | 13µM | -
Cc1ccc(CN(C(=O)c2ccc(C(C)(C)C)cc2)c2ccccn2)o1 | 0 | 0 | 0 | 0 | 0 | ?
N#CC1=C(N)N2C(=C(C#N)C1c1cccc(Br)c1)Nc1ccccc12 (centres undefined) | -97 | ? | 0 | 0 | 7.9µM | 0
CCn1nc(C)c(CN2CCC3(CCC(CNC(=O)c4ccccc4)O3)CC2)c1C (centres undefined) | - | - | 0 | 0 | 0 | -
